Results from paper PMC7862700, “An all-to-all approach to the identification of sequence-specific readers for epigenetic DNA modifications on cytosine”.

Experiments:
Assay in all cases: DAPPL (digital affinity profiling via proximity ligation, sequencing); 10 mM Tris-HCl pH 7.5, 50 mM NaCl, 1 mM DTT, 4% glycerol, room temperature, 30 min; GST-TFs on glutathione beads, 16-mer random dsDNA library, 0.1% formaldehyde crosslink after washing; high values mean tight binding
[1] = target: T1, FLI1 (Homo sapiens, UniProt Q01543 1-452); details: protein: recombinant; tags: N-terminal GST; dsDNA, one strand shown
T1 sequence: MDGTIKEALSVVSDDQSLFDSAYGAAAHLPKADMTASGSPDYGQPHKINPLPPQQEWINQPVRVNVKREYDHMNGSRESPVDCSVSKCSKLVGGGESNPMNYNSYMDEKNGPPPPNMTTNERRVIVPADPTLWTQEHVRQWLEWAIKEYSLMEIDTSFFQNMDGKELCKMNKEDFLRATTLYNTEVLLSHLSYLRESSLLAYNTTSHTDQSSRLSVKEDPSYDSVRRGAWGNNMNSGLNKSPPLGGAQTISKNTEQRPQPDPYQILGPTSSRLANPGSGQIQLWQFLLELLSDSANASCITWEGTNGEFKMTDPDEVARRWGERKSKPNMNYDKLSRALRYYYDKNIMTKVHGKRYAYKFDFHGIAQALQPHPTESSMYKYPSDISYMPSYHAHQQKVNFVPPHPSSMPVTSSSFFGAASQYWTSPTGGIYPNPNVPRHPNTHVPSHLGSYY
How it was run: (§1)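 Yeast served to express human transcription factors as GST fusions, which were then captured on glutathione beads and labelled with DNA barcodes. Pooled with a tag-only sample, they were incubated with 200 nmole of a 16-mer random double-stranded DNA library for 30 min at room temperature in Tris/NaCl/DTT/glycerol buffer, washed, crosslinked with 0.1% formaldehyde, ligated by proximity, amplified by PCR and sequenced. Dividing each hexamer's read frequency for a factor by its frequency for the tag-only sample gives the binding signal.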

[2] = target: T2, ELK1 (Homo sapiens, UniProt P19419 1-428); details: protein: recombinant; tags: N-terminal GST; dsDNA, one strand shown
T2 sequence: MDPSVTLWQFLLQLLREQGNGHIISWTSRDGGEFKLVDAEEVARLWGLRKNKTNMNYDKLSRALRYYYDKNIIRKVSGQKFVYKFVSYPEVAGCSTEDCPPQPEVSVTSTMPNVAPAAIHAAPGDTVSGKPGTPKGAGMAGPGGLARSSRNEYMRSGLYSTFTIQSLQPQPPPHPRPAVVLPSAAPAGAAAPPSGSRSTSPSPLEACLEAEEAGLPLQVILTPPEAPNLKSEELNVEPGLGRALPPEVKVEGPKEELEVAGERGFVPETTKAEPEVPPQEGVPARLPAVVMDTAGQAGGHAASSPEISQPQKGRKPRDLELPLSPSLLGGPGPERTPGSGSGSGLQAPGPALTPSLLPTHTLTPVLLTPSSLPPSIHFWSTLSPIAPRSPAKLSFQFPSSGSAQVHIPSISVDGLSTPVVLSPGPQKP
How it was run: as §1

[3] = target: T3, GABPA (Homo sapiens, UniProt Q06546 1-454); details: protein: recombinant; tags: N-terminal GST; dsDNA, one strand shown
T3 sequence: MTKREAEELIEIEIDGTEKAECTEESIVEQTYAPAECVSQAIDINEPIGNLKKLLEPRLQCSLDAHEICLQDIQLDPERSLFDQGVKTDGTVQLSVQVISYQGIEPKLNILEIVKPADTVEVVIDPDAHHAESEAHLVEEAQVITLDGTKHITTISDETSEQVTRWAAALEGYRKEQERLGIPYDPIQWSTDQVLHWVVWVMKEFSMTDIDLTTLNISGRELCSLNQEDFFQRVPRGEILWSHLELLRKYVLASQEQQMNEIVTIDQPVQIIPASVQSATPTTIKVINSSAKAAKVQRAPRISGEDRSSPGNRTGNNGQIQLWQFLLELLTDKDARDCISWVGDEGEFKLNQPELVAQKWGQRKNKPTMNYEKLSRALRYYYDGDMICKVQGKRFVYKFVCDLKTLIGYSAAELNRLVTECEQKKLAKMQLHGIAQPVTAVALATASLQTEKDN
How it was run: as §1

[4] = target: T4, ERG (Homo sapiens, UniProt P11308 1-479); details: protein: recombinant; tags: N-terminal GST; dsDNA, one strand shown
T4 sequence: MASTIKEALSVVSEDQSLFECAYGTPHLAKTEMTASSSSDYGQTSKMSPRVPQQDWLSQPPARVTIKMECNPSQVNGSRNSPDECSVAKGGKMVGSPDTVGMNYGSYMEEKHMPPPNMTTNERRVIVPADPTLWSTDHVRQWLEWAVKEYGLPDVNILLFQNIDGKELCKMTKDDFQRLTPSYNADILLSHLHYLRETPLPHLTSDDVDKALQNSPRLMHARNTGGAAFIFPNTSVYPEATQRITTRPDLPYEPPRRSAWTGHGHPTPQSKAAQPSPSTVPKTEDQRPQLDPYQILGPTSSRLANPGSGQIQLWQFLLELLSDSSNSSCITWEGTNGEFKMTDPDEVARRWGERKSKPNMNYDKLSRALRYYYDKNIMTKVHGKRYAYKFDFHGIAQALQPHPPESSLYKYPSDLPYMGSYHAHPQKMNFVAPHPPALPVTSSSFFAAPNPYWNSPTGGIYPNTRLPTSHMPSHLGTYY
How it was run: as §1

[5] = target: ELF1 (Homo sapiens, UniProt P32519 1-619); details: protein: recombinant; tags: N-terminal GST; dsDNA, one strand shown
How it was run: as §1

[6] = target: T5, EHF (Homo sapiens, UniProt Q9NZC4 1-300); details: protein: recombinant; tags: N-terminal GST; dsDNA, one strand shown
T5 sequence: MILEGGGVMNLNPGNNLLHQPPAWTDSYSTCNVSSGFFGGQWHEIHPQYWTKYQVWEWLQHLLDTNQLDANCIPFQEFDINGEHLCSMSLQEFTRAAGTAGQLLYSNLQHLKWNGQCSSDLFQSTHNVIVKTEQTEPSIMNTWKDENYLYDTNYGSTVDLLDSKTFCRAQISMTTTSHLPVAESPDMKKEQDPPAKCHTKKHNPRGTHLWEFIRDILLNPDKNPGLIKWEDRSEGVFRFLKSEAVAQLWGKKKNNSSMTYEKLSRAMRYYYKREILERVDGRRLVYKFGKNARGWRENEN
How it was run: as §1

[7] = target: SPI1 (Homo sapiens, UniProt P17947 1-270); details: protein: recombinant; tags: N-terminal GST; dsDNA, one strand shown
How it was run: as §1

[8] = target: SPIB (Homo sapiens, UniProt Q01892 1-262); details: protein: recombinant; tags: N-terminal GST; dsDNA, one strand shown
How it was run: as §1

[9] = target: T6, ELK3 (Homo sapiens, UniProt P41970 1-407); details: protein: recombinant; tags: N-terminal GST; dsDNA, one strand shown
T6 sequence: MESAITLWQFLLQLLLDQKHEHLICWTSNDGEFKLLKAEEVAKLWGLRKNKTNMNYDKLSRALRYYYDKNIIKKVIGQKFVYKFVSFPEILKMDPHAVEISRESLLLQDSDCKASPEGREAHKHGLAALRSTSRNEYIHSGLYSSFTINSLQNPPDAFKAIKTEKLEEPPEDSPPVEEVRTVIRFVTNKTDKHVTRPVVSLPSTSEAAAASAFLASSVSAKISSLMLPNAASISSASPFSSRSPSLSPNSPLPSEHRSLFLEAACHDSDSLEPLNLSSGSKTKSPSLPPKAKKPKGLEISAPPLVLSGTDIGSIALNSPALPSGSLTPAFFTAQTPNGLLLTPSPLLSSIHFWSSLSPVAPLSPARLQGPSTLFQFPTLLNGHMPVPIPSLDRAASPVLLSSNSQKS
How it was run: as §1

[10] = target: T7, FEV (Homo sapiens, UniProt Q99581 1-238); details: protein: recombinant; tags: N-terminal GST; dsDNA, one strand shown
T7 sequence: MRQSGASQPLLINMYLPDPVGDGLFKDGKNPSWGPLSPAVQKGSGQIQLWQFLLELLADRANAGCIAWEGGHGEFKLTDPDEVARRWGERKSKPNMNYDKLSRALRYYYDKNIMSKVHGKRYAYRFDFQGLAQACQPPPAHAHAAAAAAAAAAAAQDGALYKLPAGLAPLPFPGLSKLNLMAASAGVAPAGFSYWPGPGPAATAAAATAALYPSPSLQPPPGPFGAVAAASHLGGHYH
How it was run: as §1

[11] = target: ETV5 (Homo sapiens, UniProt P41161 1-510); details: protein: recombinant; tags: N-terminal GST; dsDNA, one strand shown
How it was run: as §1

[12] = target: HSF1 (Homo sapiens, UniProt Q00613 1-529); details: protein: recombinant; tags: N-terminal GST; chain copies: 3; dsDNA, one strand shown
How it was run: as §1

[13] = target: T8, SPIC (Homo sapiens, UniProt Q8N5J4 1-248); details: protein: recombinant; tags: N-terminal GST; dsDNA, one strand shown
T8 sequence: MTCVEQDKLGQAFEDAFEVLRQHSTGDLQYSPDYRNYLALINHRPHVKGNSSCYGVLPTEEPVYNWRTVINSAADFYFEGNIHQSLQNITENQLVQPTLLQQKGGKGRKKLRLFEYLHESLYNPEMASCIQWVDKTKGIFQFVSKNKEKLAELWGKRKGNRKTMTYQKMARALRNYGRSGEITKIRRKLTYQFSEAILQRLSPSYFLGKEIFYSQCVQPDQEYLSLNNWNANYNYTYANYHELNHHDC
How it was run: as §1

[14] = target: ELF4 (Homo sapiens, UniProt Q99607 1-663); details: protein: recombinant; tags: N-terminal GST; dsDNA, one strand shown
How it was run: as §1

[15] = target: T9, ELK4 (Homo sapiens, UniProt P28324-2 1-405); details: protein: recombinant; tags: N-terminal GST; dsDNA, one strand shown
T9 sequence: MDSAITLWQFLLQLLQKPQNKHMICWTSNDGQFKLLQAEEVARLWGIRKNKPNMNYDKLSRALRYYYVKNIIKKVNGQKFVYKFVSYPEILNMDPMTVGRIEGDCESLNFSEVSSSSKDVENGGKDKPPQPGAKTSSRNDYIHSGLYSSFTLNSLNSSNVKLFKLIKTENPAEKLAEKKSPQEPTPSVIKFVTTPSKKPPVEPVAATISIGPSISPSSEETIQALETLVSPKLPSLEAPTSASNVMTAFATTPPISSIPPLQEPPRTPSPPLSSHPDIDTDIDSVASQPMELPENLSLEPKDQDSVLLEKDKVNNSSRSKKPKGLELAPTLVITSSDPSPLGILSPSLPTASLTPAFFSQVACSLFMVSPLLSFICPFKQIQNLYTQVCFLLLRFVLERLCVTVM
How it was run: as §1

[16] = target: T10, ETV2 (Homo sapiens, UniProt O00321 1-342); details: protein: recombinant; tags: N-terminal GST; dsDNA, one strand shown
T10 sequence: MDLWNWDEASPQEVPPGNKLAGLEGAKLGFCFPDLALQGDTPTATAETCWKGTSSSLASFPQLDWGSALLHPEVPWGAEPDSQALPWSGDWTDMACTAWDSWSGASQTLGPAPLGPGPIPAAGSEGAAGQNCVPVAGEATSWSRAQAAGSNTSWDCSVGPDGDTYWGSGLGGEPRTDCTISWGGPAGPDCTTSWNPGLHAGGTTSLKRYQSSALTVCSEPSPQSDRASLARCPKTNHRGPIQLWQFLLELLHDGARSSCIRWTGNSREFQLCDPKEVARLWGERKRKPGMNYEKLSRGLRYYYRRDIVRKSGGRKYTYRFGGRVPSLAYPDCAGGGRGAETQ
How it was run: as §1

[17] = target: T11, ELF3 (Homo sapiens, UniProt P78545 1-371); details: protein: recombinant; tags: N-terminal GST; dsDNA, one strand shown
T11 sequence: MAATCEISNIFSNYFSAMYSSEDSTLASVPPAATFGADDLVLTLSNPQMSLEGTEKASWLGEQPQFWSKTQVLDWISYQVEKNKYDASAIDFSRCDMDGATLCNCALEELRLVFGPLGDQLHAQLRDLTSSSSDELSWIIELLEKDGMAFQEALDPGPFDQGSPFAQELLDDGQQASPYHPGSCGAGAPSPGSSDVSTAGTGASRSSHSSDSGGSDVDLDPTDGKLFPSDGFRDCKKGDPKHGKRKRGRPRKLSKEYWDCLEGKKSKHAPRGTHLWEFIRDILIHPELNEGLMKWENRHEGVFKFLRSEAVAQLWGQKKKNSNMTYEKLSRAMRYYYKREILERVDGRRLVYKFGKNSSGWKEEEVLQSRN
How it was run: as §1

[18] = target: CRX (Homo sapiens, UniProt O43186 1-299); details: protein: recombinant; tags: N-terminal GST; dsDNA, one strand shown
How it was run: as §1

[19] = target: ETV1 (Homo sapiens, UniProt P50549 1-477); details: protein: recombinant; tags: N-terminal GST; dsDNA, one strand shown
How it was run: as §1

Sequence of ETV5 (P41161 whole entry): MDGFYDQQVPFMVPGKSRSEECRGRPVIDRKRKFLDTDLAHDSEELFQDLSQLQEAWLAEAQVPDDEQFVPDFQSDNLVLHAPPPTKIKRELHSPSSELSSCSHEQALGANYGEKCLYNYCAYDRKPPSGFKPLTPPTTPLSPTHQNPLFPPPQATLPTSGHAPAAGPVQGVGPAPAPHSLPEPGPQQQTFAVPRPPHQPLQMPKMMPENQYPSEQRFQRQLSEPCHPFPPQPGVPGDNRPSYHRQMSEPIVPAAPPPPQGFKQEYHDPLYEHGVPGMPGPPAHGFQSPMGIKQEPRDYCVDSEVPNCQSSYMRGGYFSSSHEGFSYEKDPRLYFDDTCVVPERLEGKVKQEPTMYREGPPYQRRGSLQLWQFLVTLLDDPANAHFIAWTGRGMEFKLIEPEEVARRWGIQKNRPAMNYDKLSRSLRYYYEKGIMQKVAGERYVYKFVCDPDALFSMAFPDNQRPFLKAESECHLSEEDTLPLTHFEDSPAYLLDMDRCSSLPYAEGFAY
Sequence of ETV1 (P50549 whole entry): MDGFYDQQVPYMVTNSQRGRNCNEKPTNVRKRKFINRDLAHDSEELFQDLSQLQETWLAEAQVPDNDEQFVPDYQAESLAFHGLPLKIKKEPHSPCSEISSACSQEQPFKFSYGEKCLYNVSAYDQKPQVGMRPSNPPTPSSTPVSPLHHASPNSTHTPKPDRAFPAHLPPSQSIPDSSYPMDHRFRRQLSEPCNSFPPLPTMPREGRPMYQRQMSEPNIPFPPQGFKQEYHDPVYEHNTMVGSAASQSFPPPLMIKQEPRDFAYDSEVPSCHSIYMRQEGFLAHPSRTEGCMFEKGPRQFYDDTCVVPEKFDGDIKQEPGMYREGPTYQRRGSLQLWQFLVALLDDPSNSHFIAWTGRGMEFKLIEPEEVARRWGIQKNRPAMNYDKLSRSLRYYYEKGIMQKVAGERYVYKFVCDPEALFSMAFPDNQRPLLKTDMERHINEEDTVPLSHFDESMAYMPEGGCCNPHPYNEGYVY
Sequence of ELF4 (Q99607 whole entry): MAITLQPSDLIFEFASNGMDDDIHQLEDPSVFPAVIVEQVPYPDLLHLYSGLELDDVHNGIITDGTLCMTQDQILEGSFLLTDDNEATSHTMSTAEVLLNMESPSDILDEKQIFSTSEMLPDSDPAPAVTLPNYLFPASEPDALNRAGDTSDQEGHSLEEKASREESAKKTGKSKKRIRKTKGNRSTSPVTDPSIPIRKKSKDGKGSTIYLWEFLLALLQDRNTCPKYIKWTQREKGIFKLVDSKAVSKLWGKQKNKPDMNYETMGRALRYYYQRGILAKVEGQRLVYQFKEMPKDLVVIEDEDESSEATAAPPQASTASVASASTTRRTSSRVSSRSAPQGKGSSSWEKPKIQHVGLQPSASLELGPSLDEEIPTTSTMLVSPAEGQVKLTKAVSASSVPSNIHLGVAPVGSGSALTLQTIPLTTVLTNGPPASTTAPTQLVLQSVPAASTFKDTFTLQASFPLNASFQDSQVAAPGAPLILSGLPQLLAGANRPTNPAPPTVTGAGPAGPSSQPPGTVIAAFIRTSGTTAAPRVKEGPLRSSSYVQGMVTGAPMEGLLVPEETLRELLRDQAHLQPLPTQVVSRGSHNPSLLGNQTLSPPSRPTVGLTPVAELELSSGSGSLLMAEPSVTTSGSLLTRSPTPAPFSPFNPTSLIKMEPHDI
Sequence of SPIB (Q01892 whole entry): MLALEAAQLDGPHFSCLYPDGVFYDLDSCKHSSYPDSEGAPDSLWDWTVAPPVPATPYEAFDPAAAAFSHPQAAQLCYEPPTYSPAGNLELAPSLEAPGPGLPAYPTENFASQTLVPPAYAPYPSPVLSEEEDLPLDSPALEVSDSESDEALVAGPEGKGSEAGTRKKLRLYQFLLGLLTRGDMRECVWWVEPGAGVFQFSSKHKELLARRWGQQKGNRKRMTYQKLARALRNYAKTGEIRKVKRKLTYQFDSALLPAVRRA
Sequence of HSF1 (Q00613 whole entry): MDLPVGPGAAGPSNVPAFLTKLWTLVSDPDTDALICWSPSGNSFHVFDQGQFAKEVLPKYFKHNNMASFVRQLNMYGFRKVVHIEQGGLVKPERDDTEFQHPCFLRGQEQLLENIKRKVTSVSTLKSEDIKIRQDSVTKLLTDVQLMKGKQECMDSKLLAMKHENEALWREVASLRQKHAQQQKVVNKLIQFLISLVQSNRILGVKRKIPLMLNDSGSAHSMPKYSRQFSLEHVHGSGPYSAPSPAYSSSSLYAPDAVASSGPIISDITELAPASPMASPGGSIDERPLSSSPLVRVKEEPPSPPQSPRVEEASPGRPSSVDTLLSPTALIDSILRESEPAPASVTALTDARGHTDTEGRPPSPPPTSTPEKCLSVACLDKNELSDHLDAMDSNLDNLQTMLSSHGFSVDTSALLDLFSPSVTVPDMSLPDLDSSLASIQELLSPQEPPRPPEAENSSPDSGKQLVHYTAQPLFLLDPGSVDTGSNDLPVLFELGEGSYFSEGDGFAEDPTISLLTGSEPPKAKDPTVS
Sequence of ELF1 (P32519 whole entry): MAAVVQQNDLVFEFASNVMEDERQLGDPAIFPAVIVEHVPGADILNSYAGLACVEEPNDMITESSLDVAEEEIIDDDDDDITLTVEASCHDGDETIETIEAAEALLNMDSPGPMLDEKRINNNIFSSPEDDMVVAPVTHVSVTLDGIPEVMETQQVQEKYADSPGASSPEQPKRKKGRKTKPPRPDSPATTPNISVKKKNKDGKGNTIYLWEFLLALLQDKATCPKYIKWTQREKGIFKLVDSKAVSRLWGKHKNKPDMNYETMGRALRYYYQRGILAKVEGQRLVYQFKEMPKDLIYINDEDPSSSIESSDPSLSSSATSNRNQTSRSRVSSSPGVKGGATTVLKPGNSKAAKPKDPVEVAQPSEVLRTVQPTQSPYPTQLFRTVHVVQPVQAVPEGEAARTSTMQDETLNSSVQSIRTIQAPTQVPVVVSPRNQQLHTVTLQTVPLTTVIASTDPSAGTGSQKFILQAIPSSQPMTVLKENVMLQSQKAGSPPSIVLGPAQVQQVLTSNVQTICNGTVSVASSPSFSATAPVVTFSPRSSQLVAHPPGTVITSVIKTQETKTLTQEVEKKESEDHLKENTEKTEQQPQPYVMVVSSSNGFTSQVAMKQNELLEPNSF
Sequence of CRX (O43186 whole entry): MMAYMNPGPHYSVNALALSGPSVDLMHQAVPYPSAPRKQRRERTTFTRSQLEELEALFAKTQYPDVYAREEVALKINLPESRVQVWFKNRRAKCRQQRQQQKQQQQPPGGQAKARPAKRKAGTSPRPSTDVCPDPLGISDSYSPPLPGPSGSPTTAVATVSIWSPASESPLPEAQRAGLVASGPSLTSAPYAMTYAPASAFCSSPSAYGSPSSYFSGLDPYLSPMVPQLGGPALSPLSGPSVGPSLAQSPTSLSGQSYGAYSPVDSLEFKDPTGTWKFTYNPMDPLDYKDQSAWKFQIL

With TAAAAT the binding signal [1] was 1.17 fold enrichment (6-mer frequency, TF over GST control), the binding signal [2] was 1.2 fold enrichment (6-mer frequency, TF over GST control) and the binding signal [3] was 1.25 fold enrichment (6-mer frequency, TF over GST control). For the same sequence, the binding signal [4] was 1.19 fold enrichment (6-mer frequency, TF over GST control), the binding signal [5] was 1.24 fold enrichment (6-mer frequency, TF over GST control) and the binding signal [6] was 1.1 fold enrichment (6-mer frequency, TF over GST control). For the same sequence, the binding signal [7] was 1.25 fold enrichment (6-mer frequency, TF over GST control), the binding signal [8] was 1.2 fold enrichment (6-mer frequency, TF over GST control) and the binding signal [9] was 1.1 fold enrichment (6-mer frequency, TF over GST control). The binding signal [10] was 1.14 fold enrichment (6-mer frequency, TF over GST control), the binding signal [11] was 1.22 fold enrichment (6-mer frequency, TF over GST control) and the binding signal [12] was 1.48 fold enrichment (6-mer frequency, TF over GST control). For the same sequence, the binding signal [13] was 1.19 fold enrichment (6-mer frequency, TF over GST control), the binding signal [14] was 1.2 fold enrichment (6-mer frequency, TF over GST control) and the binding signal [15] was 1.2 fold enrichment (6-mer frequency, TF over GST control). For the same sequence, the binding signal [16] was 1.34 fold enrichment (6-mer frequency, TF over GST control), the binding signal [17] was 1.27 fold enrichment (6-mer frequency, TF over GST control) and the binding signal [18] was 1.76 fold enrichment (6-mer frequency, TF over GST control). The binding signal [19] was 1.22 fold enrichment (6-mer frequency, TF over GST control).
